From the supplement of paper PMC10849652
About 7,900 targets were measured; listed, in parts, are those with a hit and a random draw of the rest. About 0.6% of all pairs of compound and target were hits.

Compound: C1=CC2=NC=CN=C2C=C1/C=C/3\C(=O)NC(=O)S3
Assay: log2 fold change, soluble protein after heating vs DMSO (PISA); higher = thermal stabilisation; K562 cells, 10 uM, 30 min; active = over 0.2 and 3.5 SD of the protein, either way, in both replicates (recomputed)
Outline: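 Quantification of soluble protein used TMTpro 16plex LC-MS/MS, with channel sums equalised. Samples were the supernatant after 21,000xg for 90 min of pooled aliquots from K562 cells (2×10^6 cells/mL) treated with 10 μM compound for 30 min, heated for 3 min over 48°C-58°C, and extracted in PBS with 0.5% NP-40 at 4°C. Values, from duplicates, describe thermal stability against control samples on a log2 fold-change scale.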

Chain of UniProt A0PJW6 (A0PJW6 whole entry, looked up): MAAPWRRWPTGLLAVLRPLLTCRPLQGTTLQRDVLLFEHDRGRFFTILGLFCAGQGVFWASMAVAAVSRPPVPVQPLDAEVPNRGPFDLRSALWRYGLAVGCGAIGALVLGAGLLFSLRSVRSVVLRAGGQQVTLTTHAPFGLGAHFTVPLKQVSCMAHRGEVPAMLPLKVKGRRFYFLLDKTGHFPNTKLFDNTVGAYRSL
Chain of UniProt Q9P0T7 (Q9P0T7 whole entry, looked up): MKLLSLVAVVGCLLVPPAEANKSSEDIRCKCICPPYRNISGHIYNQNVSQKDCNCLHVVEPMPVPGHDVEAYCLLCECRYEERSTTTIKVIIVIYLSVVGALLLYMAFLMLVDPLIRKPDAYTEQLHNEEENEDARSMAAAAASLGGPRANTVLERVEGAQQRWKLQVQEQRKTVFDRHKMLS
Chain of UniProt P30291 (P30291 whole entry, looked up): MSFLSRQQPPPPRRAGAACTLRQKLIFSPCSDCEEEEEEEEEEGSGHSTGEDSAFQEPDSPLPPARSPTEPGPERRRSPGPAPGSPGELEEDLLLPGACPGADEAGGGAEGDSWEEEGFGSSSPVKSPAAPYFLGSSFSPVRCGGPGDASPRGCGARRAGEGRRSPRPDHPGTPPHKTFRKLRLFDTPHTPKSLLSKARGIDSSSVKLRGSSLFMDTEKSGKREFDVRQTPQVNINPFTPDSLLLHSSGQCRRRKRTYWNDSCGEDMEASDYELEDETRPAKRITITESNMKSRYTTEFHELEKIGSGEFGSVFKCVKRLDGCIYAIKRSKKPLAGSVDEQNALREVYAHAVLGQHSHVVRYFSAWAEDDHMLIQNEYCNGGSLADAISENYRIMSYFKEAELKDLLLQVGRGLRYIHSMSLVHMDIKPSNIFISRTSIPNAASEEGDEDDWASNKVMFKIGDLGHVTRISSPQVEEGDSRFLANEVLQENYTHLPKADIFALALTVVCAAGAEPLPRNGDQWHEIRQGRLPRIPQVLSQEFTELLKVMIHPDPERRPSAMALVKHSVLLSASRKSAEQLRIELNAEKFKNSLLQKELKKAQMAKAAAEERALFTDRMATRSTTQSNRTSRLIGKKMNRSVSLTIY
Chain of UniProt O75674 (O75674 whole entry, looked up): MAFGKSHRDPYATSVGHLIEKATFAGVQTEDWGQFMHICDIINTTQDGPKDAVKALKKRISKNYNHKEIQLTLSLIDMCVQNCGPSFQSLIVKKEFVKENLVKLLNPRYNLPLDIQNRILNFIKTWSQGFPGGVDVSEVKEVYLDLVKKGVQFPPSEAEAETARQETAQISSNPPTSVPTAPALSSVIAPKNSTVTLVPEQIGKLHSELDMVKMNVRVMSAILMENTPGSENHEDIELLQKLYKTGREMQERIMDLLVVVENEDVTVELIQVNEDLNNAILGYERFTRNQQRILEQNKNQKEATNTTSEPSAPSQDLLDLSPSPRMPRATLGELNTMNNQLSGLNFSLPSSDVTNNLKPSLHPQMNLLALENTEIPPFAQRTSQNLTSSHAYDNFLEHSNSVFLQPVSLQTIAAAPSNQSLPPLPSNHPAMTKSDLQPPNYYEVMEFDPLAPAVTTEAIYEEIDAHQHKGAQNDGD
Chain of UniProt Q92890 (Q92890 whole entry, looked up): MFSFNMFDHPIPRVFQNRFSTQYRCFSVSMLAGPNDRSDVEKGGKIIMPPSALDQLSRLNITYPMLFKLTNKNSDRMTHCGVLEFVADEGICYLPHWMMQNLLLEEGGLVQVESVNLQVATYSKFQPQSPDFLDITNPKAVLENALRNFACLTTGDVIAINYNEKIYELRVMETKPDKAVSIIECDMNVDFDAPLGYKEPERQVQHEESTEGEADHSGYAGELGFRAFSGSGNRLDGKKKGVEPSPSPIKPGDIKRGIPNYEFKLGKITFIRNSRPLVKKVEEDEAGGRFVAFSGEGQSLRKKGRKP
Chain of UniProt Q14157 (Q14157 whole entry, looked up): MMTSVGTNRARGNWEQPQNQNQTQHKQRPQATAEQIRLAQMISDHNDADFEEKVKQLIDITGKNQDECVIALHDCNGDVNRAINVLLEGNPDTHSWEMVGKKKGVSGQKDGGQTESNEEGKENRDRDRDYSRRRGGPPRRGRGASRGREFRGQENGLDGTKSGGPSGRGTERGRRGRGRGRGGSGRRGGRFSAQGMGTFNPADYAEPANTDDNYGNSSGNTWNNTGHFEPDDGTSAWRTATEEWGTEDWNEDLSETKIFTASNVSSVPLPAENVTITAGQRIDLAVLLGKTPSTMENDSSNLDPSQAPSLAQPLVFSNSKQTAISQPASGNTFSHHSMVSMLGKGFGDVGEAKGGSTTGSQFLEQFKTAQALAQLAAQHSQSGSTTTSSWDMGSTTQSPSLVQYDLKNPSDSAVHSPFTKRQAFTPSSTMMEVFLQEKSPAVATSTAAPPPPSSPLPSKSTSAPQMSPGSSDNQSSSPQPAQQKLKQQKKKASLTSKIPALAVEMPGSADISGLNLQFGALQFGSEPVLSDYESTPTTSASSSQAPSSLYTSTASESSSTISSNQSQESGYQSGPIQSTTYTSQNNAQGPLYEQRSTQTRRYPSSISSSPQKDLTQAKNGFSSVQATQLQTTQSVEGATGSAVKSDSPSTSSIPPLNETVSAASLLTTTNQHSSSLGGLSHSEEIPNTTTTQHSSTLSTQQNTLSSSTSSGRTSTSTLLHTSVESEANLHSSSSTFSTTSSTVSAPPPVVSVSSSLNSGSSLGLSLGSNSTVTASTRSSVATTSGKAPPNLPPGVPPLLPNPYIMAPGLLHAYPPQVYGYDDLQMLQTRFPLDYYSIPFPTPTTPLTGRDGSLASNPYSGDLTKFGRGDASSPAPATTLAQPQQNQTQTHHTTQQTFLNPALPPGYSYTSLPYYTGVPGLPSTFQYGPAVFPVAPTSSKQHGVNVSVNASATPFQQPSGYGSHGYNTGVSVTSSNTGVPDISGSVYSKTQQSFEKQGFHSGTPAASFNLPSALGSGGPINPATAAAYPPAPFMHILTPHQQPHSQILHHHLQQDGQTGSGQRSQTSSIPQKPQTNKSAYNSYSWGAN
Chain of UniProt Q9UID3 (Q9UID3 whole entry, looked up): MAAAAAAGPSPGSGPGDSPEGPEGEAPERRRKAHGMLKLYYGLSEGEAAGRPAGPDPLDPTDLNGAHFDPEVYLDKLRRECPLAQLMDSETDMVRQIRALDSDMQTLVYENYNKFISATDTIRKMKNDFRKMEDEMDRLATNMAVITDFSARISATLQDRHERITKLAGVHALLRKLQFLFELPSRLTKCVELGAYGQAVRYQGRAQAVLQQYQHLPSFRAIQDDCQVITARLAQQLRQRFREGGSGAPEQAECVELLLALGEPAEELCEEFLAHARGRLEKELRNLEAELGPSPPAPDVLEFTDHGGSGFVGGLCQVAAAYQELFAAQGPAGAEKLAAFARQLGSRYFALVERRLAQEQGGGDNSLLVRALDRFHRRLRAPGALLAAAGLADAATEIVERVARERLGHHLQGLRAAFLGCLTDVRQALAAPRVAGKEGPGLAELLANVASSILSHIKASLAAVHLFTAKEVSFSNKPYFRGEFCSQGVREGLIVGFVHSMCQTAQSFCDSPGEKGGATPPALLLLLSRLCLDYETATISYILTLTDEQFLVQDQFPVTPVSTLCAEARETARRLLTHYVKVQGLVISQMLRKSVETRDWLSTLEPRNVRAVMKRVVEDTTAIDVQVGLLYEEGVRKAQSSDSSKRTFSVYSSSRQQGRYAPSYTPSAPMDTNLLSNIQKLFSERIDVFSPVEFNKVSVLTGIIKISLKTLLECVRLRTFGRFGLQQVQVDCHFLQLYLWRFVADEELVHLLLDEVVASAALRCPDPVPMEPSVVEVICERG
Chain of UniProt O95379 (O95379 whole entry, looked up): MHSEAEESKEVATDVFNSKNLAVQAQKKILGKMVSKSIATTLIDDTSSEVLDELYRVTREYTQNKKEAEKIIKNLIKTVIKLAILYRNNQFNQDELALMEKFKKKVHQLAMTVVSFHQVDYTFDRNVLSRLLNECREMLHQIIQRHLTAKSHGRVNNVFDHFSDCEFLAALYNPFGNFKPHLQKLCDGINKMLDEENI
Chain of UniProt Q5BJH2 (Q5BJH2 whole entry, looked up): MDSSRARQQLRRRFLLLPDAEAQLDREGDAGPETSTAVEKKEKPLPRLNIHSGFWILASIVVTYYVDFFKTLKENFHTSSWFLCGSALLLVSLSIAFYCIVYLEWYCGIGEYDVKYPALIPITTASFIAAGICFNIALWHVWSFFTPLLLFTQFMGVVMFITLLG
Chain of UniProt A6NHL2 (A6NHL2 whole entry, looked up): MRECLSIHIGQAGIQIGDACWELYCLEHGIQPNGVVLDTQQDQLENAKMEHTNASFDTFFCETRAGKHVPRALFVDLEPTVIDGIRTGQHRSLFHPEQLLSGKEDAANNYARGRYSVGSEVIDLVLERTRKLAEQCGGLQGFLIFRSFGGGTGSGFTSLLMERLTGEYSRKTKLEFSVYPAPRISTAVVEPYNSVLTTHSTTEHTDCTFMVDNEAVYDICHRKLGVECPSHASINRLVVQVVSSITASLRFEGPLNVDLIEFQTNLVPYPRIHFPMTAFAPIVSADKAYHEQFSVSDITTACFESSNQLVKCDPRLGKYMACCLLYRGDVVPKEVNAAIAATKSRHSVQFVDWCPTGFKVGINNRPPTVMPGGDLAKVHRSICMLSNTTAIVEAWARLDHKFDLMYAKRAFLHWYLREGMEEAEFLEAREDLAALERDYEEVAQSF
Chain of UniProt Q8NEZ2 (Q8NEZ2 whole entry, looked up): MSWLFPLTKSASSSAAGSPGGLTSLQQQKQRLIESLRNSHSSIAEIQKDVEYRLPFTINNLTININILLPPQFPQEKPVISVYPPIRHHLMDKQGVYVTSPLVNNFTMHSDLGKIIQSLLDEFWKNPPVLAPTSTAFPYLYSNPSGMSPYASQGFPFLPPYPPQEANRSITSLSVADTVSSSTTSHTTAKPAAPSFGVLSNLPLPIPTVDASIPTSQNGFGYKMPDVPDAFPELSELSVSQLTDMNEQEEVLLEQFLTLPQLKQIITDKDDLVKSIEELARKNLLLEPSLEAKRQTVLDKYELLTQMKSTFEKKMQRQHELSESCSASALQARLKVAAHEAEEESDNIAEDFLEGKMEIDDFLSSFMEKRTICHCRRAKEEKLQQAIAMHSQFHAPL

log2 fold change, inactive:
TMEM223 (UniProt A0PJW6) 0.013
USP25 isoform 3 (UniProt Q9UHP3) 0.005
VPS41 (UniProt P49754) 0.056
WDR47 (UniProt O94967) 0.06
TMEM128 (UniProt Q5BJH2) 0.067
WDR41 (UniProt Q9HAD4) 0.019
TMEM9 (UniProt Q9P0T7) -0.117
VPS51 (UniProt Q9UID3) 0.035
TYW1 (UniProt Q9NV66) 0.009
TUBAL3 (UniProt A6NHL2) 0.004
TOM1L1 (UniProt O75674) 0.037
TPR (UniProt P12270) 0.174
TP53BP1 isoform 2 (UniProt Q12888) 0.043
TRAPPC2L (UniProt Q9UL33) 0.001
U2AF1 isoform 2 (UniProt Q01081) 0.015
TMEM9B (UniProt Q9NQ34) -0.013
VPS37A (UniProt Q8NEZ2) 0.059
WEE1 (UniProt P30291) 0.249
TNFAIP8 isoform 4 (UniProt O95379) 0.017
UBAP2L isoform 5 (UniProt Q14157) 0.015
WDR43 (UniProt Q15061) 0.015
UFD1 isoform 1 (UniProt Q92890) 0.015
